Screens as filed in PubChem BioAssay.
Fam108B inh: mouse Fam108B serine hydrolase inhibitors, primary screen, counter-screen for RBBP9 inhibitor project, biochemical, fluorescence polarization | recombinant Fam108B, FP-Rh probe fluorescence polarization | inhibition, % at 9.51 µM | hit rate 0.33% among 300,000;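 active means inhibition above the screen mean inhibition plus 3 SD, computed separately per campaign, cut at about 18% in these data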;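 further: inhibitors lower polarization as less probe binds the enzyme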
PREPL inhibitor: PREPL enzyme inhibitors, primary screen, biochemical, fluorescence polarization | Prolyl endopeptidase-like (Homo sapiens), Q4J6C6 | AID 2751, 2010 | inhibition, % at 5.96 µM | recombinant PREPL, fluorescence polarization activity-based probe | hit rate 0.68% among 320,000; in the data active means inhibition above about 43%;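 further: 0% = enzyme with DMSO and 100% = wells lacking enzyme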
LYPLA1 inh: LYPLA1 inhibitors, primary screen, counter-screen for PME1 inhibitor project, biochemical, fluorescence polarization, FP-Rh probe ABPP | Acyl-protein thioesterase 1 (Homo sapiens), O75608 | recombinant LYPLA1 | inhibition, % at 5.9 µM | hit rate 0.16% among 320,000;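 active means inhibition above the mean of all tested compounds plus 3 SD, set per campaign, cut at about 14% in these data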;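 further: inhibitors block serine hydrolase probe labeling of LYPLA1 so polarization falls; 0% = enzyme with DMSO and 100% = wells lacking LYPLA1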
PME-1 primary: PME-1 inhibitors via competitive probe labeling, primary screen, biochemical, fluorescence polarization, FP-Rh probe, HTS; Protein phosphatase methylesterase 1 (Homo sapiens), Q9Y570; hit rate 0.53% among 320,000; recombinant PME-1; AID 2130, 2009; inhibition, % at 5.9 µM;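 active means inhibition above the campaign mean of all compounds plus 3 SD, cut at about 26% in these data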;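 further: competitive labeling of PME-1 active site by serine hydrolase directed probe; 0% = PME-1 with DMSO and 100% = wells lacking PME-1 enzyme; inhibitors block probe labeling so polarization falls and inhibition rises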
LYPLA2 counter: LYPLA2 inhibitors, primary screen, counter-screen for PME1 inhibitor project, biochemical, fluorescence polarization, FP-Rh probe ABPP; Acyl-protein thioesterase 2 (Homo sapiens), O95372; recombinant LYPLA2; inhibition, % at 5.9 µM; hit rate 0.38% among 320,000; AID 2177, 2009;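 active means inhibition above the screen-wide mean plus 3 SD, limit set per campaign, cut at about 26% in these data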;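 further: 0% = LYPLA2 with DMSO and 100% = wells lacking LYPLA2 enzyme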
Target sequence (O95372 whole entry, looked up): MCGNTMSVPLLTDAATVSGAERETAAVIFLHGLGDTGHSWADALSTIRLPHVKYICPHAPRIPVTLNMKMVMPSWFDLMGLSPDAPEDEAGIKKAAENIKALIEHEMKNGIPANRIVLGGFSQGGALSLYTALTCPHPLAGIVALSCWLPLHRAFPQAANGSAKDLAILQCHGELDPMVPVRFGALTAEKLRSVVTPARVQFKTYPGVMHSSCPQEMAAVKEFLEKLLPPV
GSTO1 inh: inhibitors of recombinant GSTO1, primary screen, counter-screen for RBBP9 inhibitor project, biochemical, fluorescence polarization; hit rate 1.1% among 300,000; inhibition, % at 5.96 µM; activity-based probe fluorescence polarization; Glutathione S-transferase omega-1 (Homo sapiens), P78417;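 active means inhibition above the campaign mean inhibition plus 3 SD, cut at about 35% in these data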;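 further: 0% = GSTO1-1 with DMSO and 100% = wells lacking GSTO1-1 enzyme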
Target sequence (P78417 whole entry, looked up): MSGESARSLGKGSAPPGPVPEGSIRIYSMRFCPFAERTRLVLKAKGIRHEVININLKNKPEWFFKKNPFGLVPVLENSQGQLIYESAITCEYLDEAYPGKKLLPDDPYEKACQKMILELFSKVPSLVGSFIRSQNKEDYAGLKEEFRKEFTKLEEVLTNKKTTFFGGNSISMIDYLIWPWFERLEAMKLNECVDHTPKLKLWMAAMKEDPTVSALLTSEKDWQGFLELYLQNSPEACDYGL
* = called active by the depositor; / = no result given. Most compounds without a hit are left out; they make up all but 2% or so of the library.

SMILES | Fam108B inh | PREPL inhibitor | LYPLA1 inh | PME-1 primary | LYPLA2 counter | GSTO1 inh
Cc1[nH]n(-c2ccccc2)c(=O)c1Sc1ccc(Cl)cc1 | 1.5 | -1.3 | 2.6 | 6.5 | 5.6 | 8.8
CC(=O)c1c(C)[nH]c(C(=O)Nc2nc(-c3ccc(Cl)cc3)cs2)c1C | -5.8 | 2.3 | -1.8 | 51.0* | -2.4 | -5.1
CCOC(=O)c1c(NC(=O)COC(=O)/C=C/c2ccccc2)sc(C(=O)NC)c1C | / | 3.7 | -5.3 | 2.5 | -2.1 | /
CCN(CC(=O)Nc1ccc(NC(C)=O)cc1)C(=O)CCCOc1ccc(C(C)(C)C)cc1 | 6.5 | 25.1 | -1.8 | 0.1 | 4.4 | -5.9
CC(=O)c1ccc(NC(=O)COC(=O)CCN2C(=O)c3cccc([N+](=O)[O-])c3C2=O)cc1 | 1.9 | 0.8 | -2.2 | 6.6 | 0.7 | 3.9
O=C(O)c1cccc(-n2c(/C=C/c3ccc([N+](=O)[O-])cc3)nc3ccccc3c2=O)c1 | 0.7 | 7.0 | 3.5 | 30.2* | 9.9 | 2.1
CC1=NN(c2ccc(C)c(C)c2)C(=O)/C1=C/c1ccc2c(c1)n(C)c(=O)n2C | 1.0 | 2.2 | -2.0 | -0.4 | 0.3 | 37.2*
CCN(CC)C(=O)c1csc(Nc2ccc(C)cc2)n1 | 2.1 | 6.7 | 1.2 | 2.3 | 3.6 | -0.4
CC1=CC(C)(C)Nc2ccc(OC(=O)C(Cc3ccccc3)N3C(=O)c4ccccc4C3=O)cc21 (centres undefined) | 6.6 | 13.7 | -5.1 | 2.1 | -3.1 | -0.9
Cc1cc(-c2ccc(N=Nc3c(S(=O)(=O)O)cc4cc(S(=O)(=O)O)cc(N)c4c3O)c(C)c2)ccc1N=Nc1c(S(=O)(=O)O)cc2cc(S(=O)(=O)O)cc(N)c2c1O | 36.1* | 23.9 | -22.4 | 3.4 | -18.8 | -76.1
c1ccc2cc(C3CCCCC3)ncc2c1 | / | -19.1 | / | / | / | /
CC(C(=O)Nc1ccc([N+](=O)[O-])cc1)N1CCN(C/C=C/c2ccccc2)CC1 (centres undefined) | -1.4 | 8.0 | -1.1 | -5.1 | 31.0* | 3.2
Fc1ccccc1N1CCN(c2cnc3ccccc3n2)CC1 | -1.2 | 24.7 | 2.5 | 8.2 | -5.6 | 2.6
Cn1c(=O)[nH]c(=O)c2c1nc(N/N=C/C(Br)=C/c1ccccc1)n2CCO | -2.5 | 10.8 | -0.7 | 1.4 | 0.9 | 35.1*
Cc1ccc(C(=O)c2c(C)oc3c2C(=O)C(=O)c2ccccc2-3)cc1 | 12.0 | 13.1 | -0.2 | 1.2 | -1.1 | 30.7
Cc1nc2ccc([N+](=O)[O-])cc2c(=O)n1Cc1ccc(Br)cc1 | 4.0 | 6.8 | 2.2 | 3.1 | 2.1 | 2.5
NS(=O)(=O)c1ccc(N=Nc2c[nH]c(=O)c(O)c2)cc1 | 4.1 | -0.6 | -3.6 | -66.0 | -9.0 | 64.4*
CCN=c1scc(C)n1/N=C/c1ccc(O)c(O)c1O | 4.7 | 12.0 | -4.4 | -4.2 | -9.4 | 69.3*
CC(C)=NNc1nc2c(c(=O)[nH]c(=O)n2C)n1CCc1ccccc1 | -0.6 | 16.3 | 1.2 | -2.0 | 8.1 | 33.0
COc1ccc(N=Cc2nc(-c3ccco3)oc2O)cc1 | 18.1 | 17.6 | 1.7 | -20.9 | 6.3 | 4.7
COC(=O)c1ccccc1-c1ccc(C(c2c(C)[nH][nH]c2=O)c2c(C)[nH][nH]c2=O)o1 | 3.5 | 7.3 | -0.4 | -2.9 | 1.6 | 65.3*
Cc1ccc(-c2nc(Nc3ccc(N4CCOCC4)cc3)c3ccccc3n2)cc1 | 8.9 | 46.0* | -20.9 | 3.4 | -21.5 | -1.1
Cc1cccc(OCCC(=O)Nc2ccc(Cl)cc2F)c1 | -1.8 | -6.4 | 1.1 | -0.8 | 4.4 | 7.6
Cc1[nH]n(-c2ccccc2)c(=O)c1C(C[N+](=O)[O-])c1ccc(Cl)cc1 (centres undefined) | -0.2 | -4.4 | 2.2 | -1.8 | 1.9 | 61.3*
Cc1ccc(/C=C/C(=O)OCC(=O)NC(C)C)o1 | 5.3 | 3.4 | 2.9 | -4.8 | -2.1 | -1.5
Nc1c(C(=O)Nc2ccccc2)sc2nc(-c3cccnc3)ccc12 | 1.2 | 16.1 | -1.3 | 14.4 | -4.4 | 6.4
CCOc1cc(/C=C2\N=C(SCC)SC2=O)cc([N+](=O)[O-])c1OC(C)=O | 13.7 | 4.5 | 11.5 | 35.0* | 5.9 | -5.5
O=C(Nc1ccccc1C(=O)O)c1cc(S(=O)(=O)N2CCCCC2)c(Cl)cc1Cl | 0.2 | 13.9 | 1.0 | -3.6 | -0.7 | 36.4*
